Bioassay records as filed in PubChem.
TEAD-YAP block = TEAD-YAP interaction inhibition; HEK-TIYL cells, TEAD-Gal4/YAP UAS-luciferase luminescence; inhibition, % at 9.12 µM; actives 1.4% (n = 640,000); AID 1259422; in the data active = inhibition above about 32%;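 also: 0% = median of test compound wells and 100% = reference inhibitor wells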
FBW7 activator = activators of human E3 ligase FBW7 | Q969H0 | AlphaScreen FBW7–phospho-cyclin E peptide binding, activator screen | normalized activity (activation), % at 26.1 µM | actives 0.13% (n = 650,000) | AID 1259310; in the data active = normalized activity above about 1.9%;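 also: purified mutant Fbw7 with reduced substrate affinity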
GPR151 activ = activates the human receptor GPR151. PathHunter beta-arrestin GPR151 cells, luminescence. activation, % at 11.2 µM. actives 1% (n = 650,000). AID 1508602; in the data active = activation above about 4.9%;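 also: 0% = median of compound wells and 100% = cells with positive control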
Target sequence (Q8TDV0 whole entry, looked up): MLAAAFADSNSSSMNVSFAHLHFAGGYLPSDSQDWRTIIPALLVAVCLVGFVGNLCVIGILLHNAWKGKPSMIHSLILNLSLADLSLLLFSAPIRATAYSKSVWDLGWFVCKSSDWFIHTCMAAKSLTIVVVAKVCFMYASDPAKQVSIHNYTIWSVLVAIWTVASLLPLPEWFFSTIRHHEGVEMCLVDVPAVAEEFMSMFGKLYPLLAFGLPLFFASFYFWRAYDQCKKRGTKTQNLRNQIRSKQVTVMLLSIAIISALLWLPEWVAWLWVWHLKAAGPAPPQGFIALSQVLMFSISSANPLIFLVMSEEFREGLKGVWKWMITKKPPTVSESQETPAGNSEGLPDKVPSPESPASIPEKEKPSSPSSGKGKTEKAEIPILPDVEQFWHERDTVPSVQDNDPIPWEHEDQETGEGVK
MITF inh = human MITF inhibition, primary screen | O75030 | inhibition, % at 2.6 µM | actives 0.91% (n = 650,000) | AID 1259374 | AlphaScreen MITF homodimerization, bead proximity signal; in the data active = inhibition above about 50%;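 also: 0% = vehicle wells with protein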
Active calls of the source: *. A selection: hits, their analogues and other compounds. The true share with any hit is near 3.5%.

SMILES	TEAD-YAP block	FBW7 activator	GPR151 activ	MITF inh
COc1ccccc1C(=O)NC(=S)Nc1ccccc1	36*	0	-1	4
CN1CCN(C(=O)CN(c2ccccc2[N+](=O)[O-])S(=O)(=O)c2ccccc2)CC1	15	0	0	7
CCN=C1NN=C(c2ccc(C)cc2)CS1	73*	0	1	8
CCc1ccccc1NC(=O)CCC(=O)OCC(=O)c1ccc(F)cc1	-4	0	2	-4
CCCCS(=O)(=O)CC(COC(=O)c1ccccc1)S(=O)(=O)CCCC (stereo unspecified)	33*	0	0	11
CCCC(=O)NC(c1ccccc1Cl)c1ccc2cccnc2c1O (stereo unspecified)	95*	-1	1	53*
CCCCc1ccc(-c2nc(Nc3cc(Oc4ccc(F)cc4)cc([N+](=O)[O-])c3)c3ccccc3n2)cc1	-11	0	1	16
Cc1cc(/C=N/Nc2ncnc(N)c2[N+](=O)[O-])c(C)n1-c1ccccc1	83*	-1	-8	16
CC(=NCc1cccnc1)c1c(C)[nH]n(-c2nc3ccccc3s2)c1=O	42*	0	-8	8
S=c1n(Cc2ccccc2)nnn1CN1CCOCC1	5	0	0	5
O=C(Nc1ccc(NCc2cccnc2)cc1)c1ccc(Cl)cc1Cl	2	0	-2	13
COc1ccc(Br)cc1C(=O)Nc1ccc([N+](=O)[O-])cc1O	14	0	3	4
CCCCNC(=O)NS(=O)(=O)c1c(Cl)nc(C)c(Cl)c1C	15	0	-1	0
CCOc1cc(C(NC(=O)CC)c2cc([N+](=O)[O-])c3cccnc3c2O)ccc1O (stereo unspecified)	-6	0	0	54*
CCOc1ccccc1N1CC(O)=C(c2nc3ccccc3[nH]2)C1=N	54*	0	0	8
O=C(CCc1ccc(S(=O)(=O)NCCc2ccccc2)cc1)NCc1ccccn1	-4	0	0	20
O=C(Cn1cc2c(n1)CCCC2)NCCCN1CCCCC1	2	1	1	0
CCN1C(=O)/C(=N\N2C(=O)CSC2=S)c2ccccc21	4	0	0	16
OC(CNC1CC1)Cn1c2ccccc2c2ccccc21 (stereo unspecified)	10	0	0	5
Cc1sc2nc(SCC#N)[nH]c(=O)c2c1C	46*	1	0	1
Cc1cccc(N2C(=O)NC(=O)/C(=C/c3ccc(I)o3)C2=O)c1	-3	0	-2	58*
O=C(O)c1ccc2c(c1)[C@@H]1C=CC[C@@H]1[C@H](c1c(F)cccc1Cl)N2	40*	0	0	9
Cc1ccc(N2C(=O)SC(Nc3ccc(I)cc3)C2=O)cc1 (stereo unspecified)	-2	0	-1	-1
O=C(N/N=C/c1ccc(O)cc1O)c1ccc(NC(=O)c2ccccc2Cl)cc1	15	-1	0	19
Oc1ccccc1C(=S)N1CCN(Cc2ccccc2)CC1	-3	0	1	-10
SMILES	TEAD-YAP block	FBW7 activator	GPR151 activ	MITF inh
CC(C)Nc1ncnc2c1cnn2-c1ccc(Cl)cc1	56*	0	0	18
Cc1ccc(C)c(Nc2nc(NCCN(C)C)nc3nccnc23)c1	-4	2.1*	-2	-11
CSc1ccc(C2Nc3ccc(C(=O)c4ccccc4)cc3NC3=C2C(=O)CCC3)cc1 (stereo unspecified)	43*	0	0	-12
COc1cc(CN2C(=O)C(C)Oc3ccc(C)cc32)cc(OC)c1 (stereo unspecified)	1	0	1	-14
COC(=O)c1[nH]c2c(c1C)C(=O)CC(c1ccccc1Cl)C2 (stereo unspecified)	52*	0	0	20
C=CCNC(=O)CN(c1cc(C)ccc1OC)S(=O)(=O)c1ccccc1	-7	0	-1	-9
COc1cc2nc(Nc3nc4ccccc4n3C)nc(NCCCN3CCCC3=O)c2cc1OC	-6	0	-2	0
CCOc1cc(Br)c(/C=C2/NC(=O)NC2=O)cc1OCC	44*	0	0	7
O=C(CNCc1ccco1)NC1CCCCCC1	6	0	1	11
CCCc1ccc(-c2ccc(C(=O)Oc3ccccc3F)cc2)nc1	55*	0	5	11
CCCCOC(=O)CSC1=C(C#N)C(c2cccc(Cl)c2)CC(=O)N1 (stereo unspecified)	45*	0	0	11
O=C(NCc1ccco1)c1ccc2cncc(-c3cc4ccccc4o3)c2n1	54*	0	0	3
CC(=O)Nc1ccc(NC(=O)CN2C(=O)CC(C)(C)S(=O)(=O)c3ccccc32)cc1	7	0	-2	17
CCCOc1ccc(/C=N/NC(=O)Cc2cn3ccsc3n2)c(O)c1	-23	0	0	2
CCCN(CCC)S(=O)(=O)c1ccc(NS(C)(=O)=O)cc1	-1	0	0	0
Cn1c(-c2ccccc2)c(/C=C(\C#N)c2nn(CCO)c(N)c2C#N)c2ccccc21	50*	0	0	-8
CC1C(=O)C(=O)/C(=C\c2ccccc2)C1=O (stereo unspecified)	0	0	1	82*
COc1cccc(OCC(O)CNC(=O)CCC2(Cc3ccccc3)CCC(=O)N2)c1 (stereo unspecified)	-43	0	0	5
COc1ccc(Nc2nc(N3CCCCC3)nc3[nH]ncc23)cc1	40*	1	1	7
CCOC(=O)c1ccc2c(c1)[C@@H]1C=CC[C@@H]1[C@H](c1ccc(C(=O)O)cc1)N2	7	-1	-1	52*
O=C(NCc1cccs1)c1cnc2ccccn12	-3	1	0	14
OC(COCc1ccccc1F)CN1CCN(c2ccccc2)CC1 (stereo unspecified)	-1	0	1	4
O=c1c(O)cc2c(-c3ccccc3)c3cc(O)c(O)c(Br)c3oc-2c1Br	-5	-1	0	96*
c1ccc(Nc2cc(Nc3ccc(N4CCOCC4)cc3)ncn2)cc1	-16	0	1	24
CC(=O)c1ccc2c(c1)[C@@H]1C=CC[C@@H]1[C@H](c1ccc(C(=O)O)cc1)N2	-7	-1	-1	62*
SMILES	TEAD-YAP block	FBW7 activator	GPR151 activ	MITF inh
COc1ccc(NC(=S)N2CCN(Cc3ccc4c(c3)OCO4)CC2)cc1	-10	0	-1	15
CCCOc1ccc(C(=O)NC(=S)Nc2ccccn2)cc1	51*	0	-3	-12
CN(Cc1ccccc1)c1nnc(NC(=O)NCc2ccccc2)s1	47*	0	1	-3
CCCCOc1ccc(C(=O)NCc2nnc(SCC(=O)Nc3sc(C(=O)OCC)c(C)c3C(=O)OCC)n2C)cc1	-3	0	3	2
Cc1sc2ncn(CC(=O)Nc3ccc(F)cc3F)c(=O)c2c1S(=O)(=O)N1CCCCC1	-12	0	0	15
CCOC(=O)COc1ccc2c(C)c(-c3ccccc3)c(=O)oc2c1	0	0	-2	2
